Assay results published in the supplement of paper PMC11417369.
Whole data set: some 25,000 sequences, median “ln(normalized median fluorescence intensity)” near 9.7, cut for the highest 2% near 11. For the sample, the highest values were picked, then their nearest neighbours and some sequences at random.

test system: PfAP2-HC AP2 domain (GST-tagged); assay: gcPBM binding intensity (ln(normalized median fluorescence intensity)); higher = stronger DNA binding
How it was run: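 Probes on an Agilent 4 × 180k array were primer-extended, double-stranded and 36 bp long, taken from intergenic genomic regions, with negative controls added. GST-tagged P. falciparum DNA-binding domains from E. coli, about 25 μg on average, were applied to the array for 1 h in 1× PBS containing 1% milk, 0.2 mg/ml BSA, 0.5% salmon testes DNA and 0.03% Triton X-100. Binding intensity, obtained after Alexa488 anti-GST antibody detection and a 488 nm scan, is the highest Masliner-normalised natural-log median intensity across replicate spots of either probe orientation.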

Sequence	gcPBM binding intensity (ln)
CAACAAAATAAACACACACACACAAACACAAAAAAA [CACACA_site5806]	11.4
AAAAGAGAAATGGGCACACACACACCCATTATATAT [CACACA_site1530]	10.2
ATATAAATAATATAAATACACACTAAAAAAAATATA [CACACA_site542]	9.84
CACGCGCACGAACACACACACACACGCATATAAATA [CACACA_site7103]	11
TGTTTTTTATTTAATTGTACGAATTAAAAAAAATAA [XGTACX_site3009]	9.1
TTTTCTTGTAAATTACGTACGAATGTGTAGAGAAAT [XGTACX_site1339]	9.47
ATATAACATGGACACACACACATATATATATATTAT [CACACA_site6135]	10.4
TTAAAAAAAAGACACACACACATACACATATTTATA [CACACA_site7535]	11.2
CATACACAGAAACACACACACATATATACATATATA [CACACA_site1094]	10.4
AAAAACCATTCGCACACACACATAATCTATAATATA [CACACA_site6782]	11.1
AAATATGTCAAATATACACACATAATAAATATAATA [CACACA_site2310]	9.99
TCAAAAATAAAGATCACACATATATATATATATATA [CACACA_site4381]	9.73
AAAGAAGGGAAACACACACACACACCCACAAAAAAA [CACACA_site3766]	11.4
CAGAAATAGAGATACACACACACATATATTTATGTA [CACACA_site3968]	11.3
TAAAAAATATAAACTGCACACACACTAATAAAGAAA [CACACA_site8119]	11.1
AATATGTTTTGTTAGGTTGGTGTTGGTAGAATGTTT [CACACA_negctrl_site1563]	9.85
AATATTTTGAACAACAGTACTCTTTCTTTCTTTCTT [XGTACX_site7212]	9.51
ATTATAATATTGTTATGTACATAAAAATTATTGAAT [XGTACX_site4476]	9.82
TTTTAAAAATCTATATGTACACAATACGTCTATAAA [XGTACX_site5787]	9.54
TTTAAGCAAAAACACACACACATATATATATATATA [CACACA_site349]	11.1
TAAGAAATAAATAGTACACACATAGACACCCACCCA [CACACA_site8429]	11.3
TGGTAATCCACATACACACACACATACACATATATA [CACACA_site2727]	10.3
CAATCAAAGAAACACACACACACCTAAACATAAAAG [CACACA_site2756]	11.7

Sequence	gcPBM binding intensity (ln)
ACAACAAAAATAAGCACACACAAATATACATACATA [CACACA_site7664]	11.3
CACACGCACGAACACACACACACACGCATATAAATA [CACACA_site6302]	10.9
ATAGAAATATATATATGTACATATAGATAAATCTAT [XGTACX_site7833]	9.75
ATATAAAAAAATAATAAATAAATAAAAAGATTTCTT [XGTACX_negctrl_site110]	9.65
ATATTAAAAAAATATAAACACACAAAAAAAAAATAT [CACACA_site8283]	9.91
ATATGTACATATCTCATGCACTTAACAAAAAAAAAG [GTGCAC_site9898]	9.56
ATAATTTGGAAACACACACACACACCCACATATATA [CACACA_site2286]	10.5
TATATAACATAATATACACACATTATGTGCGTAATT [CACACA_site4073]	9.75
TATACGCAGAAACACACACACATACACCCACATACA [CACACA_site1723]	10.6
AATACACGCAGACACACACACACACGCACATATATA [CACACA_site6447]	10.8
TGGTATCAAAAGAATACACACACACCGACATATATA [CACACA_site9265]	11.1
AAAAATAAAGGGTGTGCACACAAAAATATATATATA [CACACA_site1727]	11
GGTACATACAAACACACACACAAAAAAAAAAAAATA [CACACA_site1577]	10.3
CAACATTTGAGACACACACACATACAAACAAACAAA [CACACA_site7538]	11.2
TTTTCTTTTTTGAACTGTACGCGTAAATTTAAAAAG [XGTACX_site882]	9.36
AATAAAATAATAAAAGCACACAAGAATACACCCAAA [CACACA_site7919]	10.6
AAAAAAAAAAAACATACACACACATATATATATATA [CACACA_site8452]	10.7
ACTAAAAAAATAAACACACAGATTTATATAATATAT [CACACA_site4884]	9.83
TATACATACACATACACACATACACCCATACACATA [CACACA_site1746]	10.6
ACTTCAAAAAAAAAAAAATATATATATATATATTAT [GTGCAC_negctrl_site158]	9.33
TATAAGCAAAAACACACACACATATATATATATATA [CACACA_site3804]	10.2
TACCCACTAAAATACACACACACACCCACATATATA [CACACA_site6141]	10.4
